From PubChem
Sampled rows, rich in hits. Any-hit rate of the full collection: about 3.5%.
GDH-TPI counter-1 – inhibits GDH-TPI coupling enzymes, artifact for Mtb FBA screen; 1.2% of 360,000 active; GDH-TPI coupled enzyme counterscreen, NADH absorbance; inhibition, % at 4.8 µM; in the data active = inhibition above about 30%;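 note: 0% = DMSO wells and 100% = wells lacking the enzyme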
Rv3671c protease – inhibits the M. tuberculosis serine protease Rv3671c. inhibition, % at 5.96 µM. AID 2606. 0.048% of 320,000 active; in the data active = inhibition above about 38%;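 note: extracellular domain of Rv3671c used as enzyme; 0% = enzyme with DMSO and 100% = no enzyme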
Mtb UGM inh – blocks M. tuberculosis UGM enzyme; P9WIQ1; purified UGM, fluorescence polarization probe displacement; inhibition, % at 10 µM; 0.06% of 320,000 active; in the data active = inhibition above about 10%, passing the limit was not always enough
Target sequence (P9WIQ1 whole entry, looked up): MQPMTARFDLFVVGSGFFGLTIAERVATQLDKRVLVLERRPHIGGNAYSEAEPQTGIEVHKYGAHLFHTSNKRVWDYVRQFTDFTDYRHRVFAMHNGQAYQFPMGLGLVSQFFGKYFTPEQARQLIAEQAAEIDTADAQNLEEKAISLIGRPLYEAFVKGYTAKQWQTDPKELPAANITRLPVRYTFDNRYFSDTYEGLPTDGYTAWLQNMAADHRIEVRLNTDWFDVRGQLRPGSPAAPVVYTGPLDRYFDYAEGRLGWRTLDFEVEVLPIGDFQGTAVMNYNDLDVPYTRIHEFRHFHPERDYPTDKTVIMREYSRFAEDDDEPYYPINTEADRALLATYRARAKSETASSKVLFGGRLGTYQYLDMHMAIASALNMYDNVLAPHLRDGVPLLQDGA
Mtb FBA inh – inhibitors of M. tuberculosis fructose-bisphosphate aldolase. purified M. tuberculosis FBA, fluorescence read-out. 2.3% of 360,000 active. inhibition, % at 1 µM;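 note: 0% = vehicle and 100% = reference inhibitor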
Mtb FBA inh conf – confirmation of M. tuberculosis fructose-bisphosphate aldolase inhibitors; 78% of 5,600 active; shares compounds with Mtb FBA inh; purified M. tuberculosis FBA, fluorescence read-out; inhibition, % at 1 µM; AID 651616;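 note: 0% = vehicle wells and 100% = reference inhibitor wells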
GDH-TPI counter-2 – GDH-TPI inhibition counter-screen for FBA inhibitors; shares compounds with Mtb FBA inh; GDH-TPI coupled enzyme counterscreen, fluorescence; inhibition, % at 1 µM; 81% of 5,600 active; AID 652141; in the data active = inhibition above about 10%
* hit, by the source's call. Cut-off read from the data, not from the text of the source, unless noted: active = inhibition above about 27%; inactive = the rest.

COc1cccc2c1C(=O)c1c(O)c3c(c(O)c1C2=O)C[C@@](O)(C(C)=O)C[C@@H]3O[C@H]1C[C@H](N)[C@H](O)[C@H](C)O1 was read as GDH-TPI counter-1 14 and Mtb FBA inh -6.
`Cc1cc(C)n2c(Br)c(CN3CC4CC(C3)c3cccc(=O)n3C4)nc2n1` (configuration not stated) gave GDH-TPI counter-1 11, Rv3671c protease -10, Mtb UGM inh -1 and Mtb FBA inh 0.
Cc1nc2ccc(-c3nc4ccccc4o3)cc2[nH]1 was read as GDH-TPI counter-1 13, Rv3671c protease -4, Mtb UGM inh -2, Mtb FBA inh 50*, Mtb FBA inh conf 63* and GDH-TPI counter-2 56*.
CCOC(=O)Cc1c(C)nc2c(-c3ccccc3)c(C)[nH]n2c1=O was read as GDH-TPI counter-1 9, Rv3671c protease 4 and Mtb FBA inh 23.
COc1ccc2c(c1)c1ncn(CCN3CCCC3)c(=O)c1n2C was read as GDH-TPI counter-1 -6, Rv3671c protease 6, Mtb UGM inh 1, Mtb FBA inh 89*, Mtb FBA inh conf 90* and GDH-TPI counter-2 74*.
Screening CCN1CCN(c2oc(-c3ccco3)nc2C#N)CC1 returned GDH-TPI counter-1 10, Rv3671c protease 0, Mtb UGM inh 1 and Mtb FBA inh 18.
`Cc1ccc(S(=O)(=O)N2CCOCC2)cc1NC(=O)COC(=O)CCc1c[nH]c2ccccc12` gave GDH-TPI counter-1 1, Rv3671c protease -1, Mtb UGM inh 2 and Mtb FBA inh 8.
Screening Cc1cc(F)ccc1NCC(=O)Nc1ccccc1Br returned GDH-TPI counter-1 2, Rv3671c protease -2, Mtb UGM inh -1, Mtb FBA inh 50*, Mtb FBA inh conf 47* and GDH-TPI counter-2 39*.
COc1cccc(-c2cnc(C(O)c3ccc(-c4ccccc4)cc3)[nH]2)c1 (configuration not stated) was read as GDH-TPI counter-1 -5 and Mtb FBA inh 0.
Screening CCN1CCN(S(=O)(=O)c2ccc(Cl)c(C(=O)NC3CCCC3)c2)CC1 returned GDH-TPI counter-1 7, Rv3671c protease 2, Mtb UGM inh 1, Mtb FBA inh 47*, Mtb FBA inh conf active and GDH-TPI counter-2 active.
Screening CC(C)NS(=O)(=O)c1ccc(Br)c(C(=O)OC(C)C(=O)NC2CCCCC2C)c1 (configuration not stated) returned GDH-TPI counter-1 -17, Rv3671c protease 4, Mtb UGM inh 3 and Mtb FBA inh -2.
For COc1ccccc1C1CC(c2cccc(NS(C)(=O)=O)c2)=NN1S(=O)(=O)c1ccccc1 (configuration not stated) the results were GDH-TPI counter-1 5, Rv3671c protease -6, Mtb UGM inh -1 and Mtb FBA inh 2.
For CCOCCCn1c(SC(C)C(=O)NCC2CCCO2)nc2sc(C)c(C)c2c1=O (configuration not stated) the results were GDH-TPI counter-1 10, Rv3671c protease -4, Mtb UGM inh 2 and Mtb FBA inh -1.
`C[C@]12c3[nH]c4cc(-c5ccco5)ccc4c3CCN1C(=O)[C@@H](CC(=O)NCCc1ccccn1)C[C@@H]2C(=O)N1CCCCC1` gave GDH-TPI counter-1 17, Mtb FBA inh 43*, Mtb FBA inh conf 68* and GDH-TPI counter-2 47*.
Cc1ccc(-c2cc(-c3ccccc3)cc(-c3ccccc3)[n+]2-c2ccc(C(=O)O)cc2)cc1 was read as GDH-TPI counter-1 26, Rv3671c protease 7, Mtb UGM inh -1, Mtb FBA inh 29*, Mtb FBA inh conf 49* and GDH-TPI counter-2 46*.
Screening Cc1noc(C)c1NC(=O)Nc1cccc2c1O[C@H](CN(C)C(=O)NC(C)C)[C@@H](C)CN([C@H](C)CO)C2=O returned GDH-TPI counter-1 4, Rv3671c protease 6, Mtb UGM inh 0 and Mtb FBA inh -1.
Cc1nnc(NC(=O)COc2ccc3c(C)cc(=O)oc3c2)s1 was read as GDH-TPI counter-1 10, Rv3671c protease 2, Mtb UGM inh 3, Mtb FBA inh 40*, Mtb FBA inh conf 192* and GDH-TPI counter-2 144*.
`Cc1nn(-c2ccccc2)c(Cl)c1CN(C(=O)CCl)c1cccc2ccccc12` gave GDH-TPI counter-1 -2, Rv3671c protease -9, Mtb UGM inh 0 and Mtb FBA inh -7.
COc1cccc2c3c(c(C)nc12)CC(C)O3 (configuration not stated) was read as GDH-TPI counter-1 4, Rv3671c protease -9, Mtb UGM inh 0, Mtb FBA inh 40*, Mtb FBA inh conf 106* and GDH-TPI counter-2 75*.
`Cc1ccc(-c2nc3cc(N)ccc3o2)cc1Br` gave GDH-TPI counter-1 9, Rv3671c protease 4, Mtb UGM inh 1 and Mtb FBA inh 1.
Screening O=C(COC(=O)c1ccccc1NCCO)NCC1CCCCC1 returned GDH-TPI counter-1 7, Rv3671c protease -2, Mtb UGM inh 2, Mtb FBA inh 71*, Mtb FBA inh conf 100* and GDH-TPI counter-2 76*.
Screening CC(=O)N1CCc2cc(S(=O)(=O)NCCC(=O)N3CCN(c4ccccn4)CC3)ccc21 returned GDH-TPI counter-1 8, Rv3671c protease -1, Mtb UGM inh 1, Mtb FBA inh 54*, Mtb FBA inh conf 67* and GDH-TPI counter-2 49*.
Screening COc1ccc2c(=O)c3ccccc3oc2c1 returned GDH-TPI counter-1 12, Rv3671c protease -1, Mtb UGM inh 0 and Mtb FBA inh 6.
Screening Cc1nc2ccc(NC(=O)N3CCOCC3)cc2s1 returned GDH-TPI counter-1 -5, Rv3671c protease 2, Mtb UGM inh 6 and Mtb FBA inh 0.
For COc1cccc(C2Nc3ccc4ccccc4c3C3=C2C(=O)CC(C)(C)C3)c1OCC(=O)O (configuration not stated) the results were GDH-TPI counter-1 9, Rv3671c protease 15, Mtb UGM inh -2, Mtb FBA inh 65*, Mtb FBA inh conf 132* and GDH-TPI counter-2 114*.
For C/C(=N\NC(=O)c1ccc(Cl)cc1)c1ccc2[nH]ccc2c1 the results were GDH-TPI counter-1 -7, Rv3671c protease 5, Mtb UGM inh -1 and Mtb FBA inh 3.
`COc1ccc2oc(-c3ccccc3)cc(=O)c2c1` gave GDH-TPI counter-1 12, Mtb FBA inh 79*, Mtb FBA inh conf 134* and GDH-TPI counter-2 100*.
CCOC(=O)c1sc(-c2ccc(OC)cc2)cc1NC(C)=O was read as GDH-TPI counter-1 19, Mtb FBA inh 79*, Mtb FBA inh conf 153* and GDH-TPI counter-2 134*.
For COc1ccc(C2=NN(c3nc(C(=O)O)cs3)C(O)(C(F)(F)F)C2)c(OC)c1 (configuration not stated) the results were GDH-TPI counter-1 26, Rv3671c protease -2, Mtb UGM inh 0, Mtb FBA inh 53*, Mtb FBA inh conf 79* and GDH-TPI counter-2 61*.
For Cc1ccc(C(=O)N2CCN(c3ccc(N4CCOCC4)nn3)CC2)cc1 the results were GDH-TPI counter-1 -6, Rv3671c protease -1, Mtb UGM inh 1, Mtb FBA inh 37*, Mtb FBA inh conf active and GDH-TPI counter-2 active.
CCCCc1cc(=O)oc2cc(OCC(=O)N3CCC(C(N)=O)CC3)ccc12 was read as GDH-TPI counter-1 6, Rv3671c protease -7, Mtb UGM inh 1 and Mtb FBA inh 24.
